Rows were chosen to be rich in hits. Some 4.7% of all compounds tested hit in one or more screens of this group.
D1 antagonist – human D1 dopamine receptor antagonism; P21728; HEK293 TREx D1 cells, calcium flux, dopamine EC80; active compounds read low; activity change, negative = inhibition, % at 10 µM; actives 3.2% (n = 360,000); in the data active = activity change below about -30%; note: % is set by controls: 0 for no effect and ±100 for the full control effect
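Antagonism measured as reduced calcium response to an EC80 dopamine addition following 180 s compound pre-read; cells were inducible HEK293 Trex D1 plated overnight at 30 C, read kinetically at 1 cycle/sec.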
TRHR agonist – agonists of human TRH receptor. P34981. TRHR cells, calcium flux fluo-8, FDSS agonist mode. activation, % at 2 µM. actives 0.18% (n = 360,000); note: 0% is about no effect
Target sequence (P34981 whole entry, looked up): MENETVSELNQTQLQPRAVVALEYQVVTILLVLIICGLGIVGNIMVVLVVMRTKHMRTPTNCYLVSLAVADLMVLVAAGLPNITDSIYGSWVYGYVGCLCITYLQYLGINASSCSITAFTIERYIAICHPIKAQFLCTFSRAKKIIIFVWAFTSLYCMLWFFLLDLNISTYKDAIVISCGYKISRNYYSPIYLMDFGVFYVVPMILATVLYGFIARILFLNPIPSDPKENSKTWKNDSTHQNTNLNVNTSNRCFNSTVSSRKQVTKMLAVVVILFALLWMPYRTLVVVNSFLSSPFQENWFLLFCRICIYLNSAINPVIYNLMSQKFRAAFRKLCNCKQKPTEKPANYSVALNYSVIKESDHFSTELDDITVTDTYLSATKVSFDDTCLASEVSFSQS
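Steps: seed TRHR cells overnight; add fluo-8 no-wash Ca dye, RT 30 min–1.5 h; record 10 s baseline; pin-transfer compounds; monitor fluorescence 1 cycle/s for the agonist window. Calcium increases flag candidate agonists.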
D1 potentiator – human D1 dopamine receptor positive modulation | potentiation, % at 10 µM | AID 504651 | HEK293 TREx D1 cells, calcium flux, dopamine EC20 potentiation | P21728 | actives 0.036% (n = 360,000); in the data active = potentiation above about 30%; note: 0% is about no effect
D1 ag – agonists of human D1 dopamine receptor; P21728; HEK293 T-REx D1 cells, calcium flux, agonist mode; activation, % at 2 µM; actives 1% (n = 360,000); note: 0% is about no effect
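Agonism was scored from calcium flux recorded over 180 s (1 read/s) after pintool compound addition, following a 10-cycle baseline. Cells were inducible force-coupled HEK293 TREx D1, plated overnight at 30 C and loaded with no-wash calcium dye.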
TRHR enhancer – allosteric enhancers of human TRH receptor | TRHR cells, fluo-8 calcium fluorescence, EC20 TRH enhancement | enhancement, % at 2 µM | actives 0.66% (n = 360,000); in the data active = enhancement above about 30%; note: 0% is about no effect
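TRHR-expressing cells loaded with fluo-8 calcium dye were read kinetically (ex 480/em 530) during compound addition, then stimulated with an EC20 of TRH (10 nM final). Enhancement of the Gq-mediated intracellular calcium response was scored.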
* marks the source's active call; other numbers are inactive results; . = not tested or not shown; ! = not confirmed by another sample. Cut-off read from the data, not from the text of the source, unless noted: active = activation above about 30%; inactive = the rest.

SMILES	D1 antagonist	TRHR agonist	D1 potentiator	D1 ag	TRHR enhancer
CCCCCCC(C)n1[nH]c(=O)cc1N (centres undefined)	-32*	0	-14	1	26
O=c1oc(-c2ccco2)nc2ccccc12	-39*	2	-6	2	-5
Cc1c(C(=O)N/N=C/c2ccc(-c3ccccc3[N+](=O)[O-])o2)sc(N)c1C#N	-62*	0	-10	0	2
CC(=O)c1cc(NC(=O)c2ccc(Cl)cc2)c(=O)oc1/C=C/N(C)C	-18	39*	2	108*	-3
Cc1nc(CS(=O)(=O)c2ccc(Cl)cc2)sc1C(=O)O	4	0	3	1	5
O=S(=O)(Nc1nc2n(n1)C(c1ccccc1)C=C(c1ccc(Cl)cc1)N2)c1ccccc1 (centres undefined)	-14	8	0	32*	0
CC(C)CCCN1CCN=C1N(C)C	-9	1	2	2	6
Cc1cc(C)cc(NC(=O)Cn2nnc(C(=O)NCc3ccc4c(c3)OCO4)c2N)c1	-32*	1	-6	5	4
Cc1csc2nc(COC(=O)c3ccc(NC(=O)c4ccccc4Br)cc3)cc(=O)n12	-21	1	0	11	3
COC(=O)/C=C1\N/C(=N\c2nc(C)cc(C)n2)N(c2ccccc2)C1=O	-52*	1	-3	0	0
O=C(CCc1ccc(S(=O)(=O)NCc2ccccc2)cc1)N1CCN(Cc2ccc3c(c2)OCO3)CC1	-27	0	-6	13	0
COc1cccc(CN2CCN(Cc3cc4ccccc4[nH]3)CC2CCO)c1 (centres undefined)	-49*	15	-1	72*	-17
CC1Cc2nc(SCC(=O)N3CCOCC3)n(C)c(=O)c2S1 (centres undefined)	2	0	-2	3	-1
CN(C(=O)COC(=O)c1ccc(-c2ccc(O)cc2)cc1)C1CCS(=O)(=O)C1 (centres undefined)	-46*	0	-4	4	3
CS(=O)(=O)n1nc(-c2cccnc2)nc1NCc1ccccc1	1	0	-4	-1	1
CCOC(=O)C1C(=O)C=C(/C=C/c2ccc(N(C)C)cc2)CC1c1ccccc1 (centres undefined)	-24	73*	8	230*	18
O=C(C1=C(O)C(=O)N(CCN2CCOCC2)C1c1ccc([N+](=O)[O-])cc1)c1cccs1 (centres undefined)	-75*	1	-1	2	-6
CN(Cc1ccccc1)C(=O)c1cc(-c2cccc(Cl)c2)on1	1	3	3	5	8
CC1CCN(CCCCOc2ccc([N+](=O)[O-])cc2)CC1	-44*	1	-2	2	8
Cc1ccc(Nc2nc(C)c(NC(=O)c3ccc(C)cc3)c(Nc3ccc(C)cc3)n2)cc1	-13	-1	6	2	4
O=C(O)Cn1nnc(-c2ccc(OCc3ccccc3Cl)cc2)n1	0	1	-8	7	-1
CCN(CC(=O)Nc1ccc(NC(C)=O)cc1)CC(=O)Nc1cc(C)on1	-11	0	-2	3	0
O=C(NCC1CCCO1)C(c1ccncc1)N(Cc1cccs1)C(=O)CN1C(=O)c2ccccc2S1(=O)=O (centres undefined)	0	0	7	42*	5
COc1ccc(Br)cc1S(=O)(=O)N1CCCC1	-36*	0	-10	-2	-3
Cc1c(NC(=O)/C(C#N)=C/c2ccc(-c3cccc(Cl)c3)o2)c(=O)n(-c2ccccc2)n1C	-38*	0	-10	0	8
SMILES	D1 antagonist	TRHR agonist	D1 potentiator	D1 ag	TRHR enhancer
Cc1cccc(C)c1OCC(=O)N1CCc2ccccc2C1	10	0	-4	1	1
CCOC(=O)c1nc(Nc2ccc(C(=O)OCC(C)C)cc2)c2ccccc2n1	-16	0	2	-1	10
COc1ccc(NC(=O)CN2CCN(c3nc(-c4cccc(OC)c4)cs3)CC2)cc1	-37*	0	-26	2	3
COc1ccc(NC(=S)Nc2cc(C)[nH]n2)cc1Cl	8	-2	-2	12	-3
O=C(N/N=C/c1ccc(OC(=O)c2ccccc2Cl)cc1)c1cc(O)cc(O)c1	-7	1	-2	2	2
COc1ccc(C(=O)C2CCCN(Cc3sc(N4CCCC4)nc3Cl)C2)c(OC)c1 (centres undefined)	-41*	-1	-3	7	-5
CCN1CCOC(=O)C1CC(=O)Nc1cc(Cl)ccc1OC (centres undefined)	1	1	2	-1	0
Cc1oc2ccc(O)c(CN(C)C)c2c1C(=O)c1ccccc1	8	0	0	0	4
CC(C)=CCC/C(C)=C/COc1c2ccoc2cc2oc(=O)ccc12	-2	0	6	40*	-3
Cc1ccc(NC(=O)Cn2nc([N+](=O)[O-])c(Br)c2C)cc1C	-33*	1	-5	9	-3
Cc1ccc(CNC(=O)CSC2=Nc3ccccc3N=C(c3ccc(F)cc3)C2)cc1	30	1	2	5	1
CCc1ccc(CNC(=O)Cn2nc(-c3ccc(Cl)cc3)ccc2=O)cc1	18	0	-2	-1	-15
CCOc1ccc(CNC(=O)c2ccc(-c3nc(CSc4ccc(C)cc4)c(C)o3)cc2)cc1	-9	1	1	1	4
Cn1nnnc1SCC(=O)c1cccs1	-12	0	2	3	-2
CCOC(=O)c1ccc2c(c1)N(CC(=O)N1CCCC1)C(=O)C(C)(C)O2	-10	0	0	0	36*
Clc1cccc(-n2ncc3c(NCCCn4ccnc4)ncnc32)c1	-40*	0	-3	4	-6
O=C(NC1CCN(C(=S)NCCc2ccccc2)CC1)C1CCCCC1	-34*	-1	-10	7	-4
Cc1c(Cl)ccc2sc(NC(=O)c3ccc(S(=O)(=O)N4CCCc5ccccc54)cc3)nc12	-15	1	-3	1	3
CCOc1ccc(S(=O)(=O)NCC(c2ccco2)S(=O)(=O)c2ccc(F)cc2)cc1 (centres undefined)	.	1	-1	0	2
C=C[C@@H]1c2ccccc2N(S(=O)(=O)c2ccc(C)cc2)[C@H](c2ccc(OC(C)=O)cc2)C1(C#N)C#N	-8	0	-2	4	3
O=C(N/N=C/c1coc2ccccc2c1=O)c1ccccc1	-44*	0	-7	1	-1
CC(=O)c1ccc(C(=O)Nc2nnc(-c3ccc(Cl)cc3)o2)cc1	-32*	-1	-9	0	2
CCN1CCN(Cc2ccc(OCc3ccccc3)cc2)CC1	-13	0	-6	38*	5
COc1ccc(F)cc1Cn1nc(C(=O)O)c2ccccc2c1=O	-2	-1	-8	1	-10
O=[N+]([O-])c1ncccc1OCc1ccc(-c2ccccc2)cc1	-33*	1	-7	6	7
